We go through 60 compounds from PubChem BioAssay AID1063 (University of Pittsburgh Molecular Library Screening Center, 2008).

About 18,000 (9%) of roughly 200,000 compounds were called active. For the sample, actives were picked, then their nearest neighbours and some compounds at random. Values without a mark were called inactive. Cut-off read from the data, not from the text of the source: active = inhibition above about 50%; inactive = the rest.

A short description of this test: Leishmania major promastigote growth inhibition, primary screen (AID 1063).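 Note: promastigotes grown with compound for 44 hours at 28 °C.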 The settings on record: Leishmania major promastigotes, resazurin fluorescence viability; at 10 µM; active compounds read high. In general terms: Alamar Blue is a resazurin reagent that responds to reducing activity.
`Cc1cc(Oc2ccccc2)nc(N2CCOCC2)n1`: the inhibition is -4.03%.

As for `CCO[C@H]1OC(C(=O)Nc2ccccc2)=C[C@@H](C2CC2)[C@@H]1CCCO`, the inhibition was 1.1%.

Turning to `CCN(CC)C(=O)N(CC)Cc1ccccc1`, the inhibition is 0.88%.

As to `Cc1cccc(C(=O)N2CCC(c3nc4ccccc4s3)CC2)c1`, the inhibition is -2.51%.

Turning to `C/C(N)=C(/C#N)C(=O)COC(=O)c1cc(-c2ccccc2)nc2ccc(Br)cc12`, the inhibition is -4.87%.

Consider `COc1ccc(Cl)cc1NC(=O)CN(C)Cc1ccc(OC)c(OC)c1`, for which the inhibition was 1.17%.

As for `COc1cccc(NC(=O)COC(=O)CCOc2ccccc2OC)c1`, the inhibition was -0.7%.

On to `O=C(NCC1COc2ccccc2O1)C1(c2ccccc2)CCCC1` (stereo not given), for which the inhibition was 4.71%.

With `CS(=O)(=O)N(CC(=O)NC1CCCC1)Cc1ccc(F)cc1`, the inhibition was -5.9%.

In the case of `O=C(N/N=C/c1ccco1)c1ccc(C(=O)N/N=C/c2ccco2)o1`, the inhibition is -1.3%.

As for `CCCC(O)(c1ccc(OC)cc1)C(CN(C)C)c1ccccc1` (stereo not given), the inhibition was -1.91%.

Regarding `Cc1cccc(OCC(O)Cn2c(=N)n(CCN3CCOCC3)c3ccccc32)c1` (stereo not given), the inhibition is 10.1%.

`O=[N+]([O-])c1cc(C(F)(F)F)ccc1NN=C1CCCC1`: the inhibition is -5.08%.

For `OCCC1CN(Cc2cnc(-c3ccccc3)s2)CCN1CCc1ccccc1` (stereo not given), the inhibition was 83.7% (active).

In the case of `Cc1cc(C)n(-c2ccc(C(=O)O)cc2[N+](=O)[O-])n1`, the inhibition was -1.85%.

As for `COc1cccc(CN(C)CC(=O)Nc2ccccc2C(=O)Nc2ccccc2)c1`, the inhibition is 16.9%.

Take `COc1ccc(CNCCCO)cc1OC`: the inhibition is -3.13%.

On to `CCC(C)N(C(=O)COC(=O)C1C(C(=O)OC)=C(C)NC(C)=C1C(=O)OC)C1CCS(=O)(=O)C1` (stereo not given), for which the inhibition was -3.21%.

Regarding `Cc1ccc(-c2nn(-c3ccccc3)cc2/C=N/NC(=O)c2ccc3c(c2)OCO3)cc1`, the inhibition is 8.23%.

Turning to `O=C(COC(=O)c1ccccc1F)Nc1cc(S(=O)(=O)N2CCOCC2)ccc1N1CCCC1`, the inhibition is 5.17%.

In the case of `Cc1ccccc1-n1nc(SCC(=O)O)sc1=S`, the inhibition was -4.01%.

For `Cc1ccc(C(=O)N/C(=C\c2ccco2)C(=O)N2CCSCC2)cc1C`, the inhibition is 10.4%.

As for `C/C(=N/NC(=O)CCc1ccccc1)c1ccco1`, the inhibition was 11.8%.

As to `CCCCC(=O)Nc1nc(C)c(-c2csc(Nc3ccc(Cl)cc3)n2)s1`, the inhibition is 27%.

Turning to `Cc1ccc(S(=O)(=O)c2ccc(Cl)cc2)cc1S(=O)(=O)NC(C(=O)O)C(C)C` (stereo not given), the inhibition is 50.9% (active).

With `Cc1ccc(Nc2nc(-c3sc(NC(=O)c4ccccc4)nc3C)cs2)cc1`, the inhibition is 15.7%.

As for `CSc1ccc(CN2C(=O)NC3(CCCCCC3)C2=O)cc1`, the inhibition was 9.1%.

Turning to `CCOc1ccc(Br)cc1CSC(=N)N`, the inhibition was 33.2%.

In the case of `O=c1c2ccccc2nc(CSc2nnnn2-c2ccccc2)n1-c1ccccc1`, the inhibition was -5.4%.

With `Cc1ccc(S(=O)(=O)Cn2nnnc2CN2CCN(Cc3ccc4c(c3)OCO4)CC2)cc1`, the inhibition is 93.4% (active).

As for `COC(=O)CSc1nccc(-c2cccs2)n1`, the inhibition was 1.92%.

Regarding `CN1C(=O)/C(=C/c2ccco2)SC1=Nc1cccc(C(=O)O)c1`, the inhibition is -6.02%.

With `COCC(C)NC(=O)CSc1nc2nn(-c3ccccc3)c(=O)c-2c2n1CCCCC2` (stereo not given), the inhibition was 34.5%.

Turning to `COc1ccc(-n2nc(C(=O)Nc3cc(OC)c(OC)c(OC)c3)c3ccccc3c2=O)c(OC)c1`, the inhibition is 0.87%.

Take `CC1CCN(CCC(=O)Nc2ccccc2)CC1`: the inhibition was 18.3%.

In the case of `CSCCC(NC(=O)c1cc([N+](=O)[O-])cc([N+](=O)[O-])c1)c1nc2ccccc2[nH]1` (stereo not given), the inhibition is 96.8% (active).

Regarding `Cc1ccc(Cl)cc1NC(=O)COC(=O)CC(C)(C)C`, the inhibition was 34.5%.

For `COc1ccc(N2CCN(C(=O)CCSCc3ccccc3F)CC2)cc1`, the inhibition is 3.84%.

Regarding `C=CCNC(=O)CC12CC3CC(C1)CC(CC(=O)NCC=C)(C3)C2`, the inhibition is -6.25%.

As for `CC(=O)NC1C(OCc2ccccc2)OC(COC(C)=O)C(OC(C)=O)C1OC(C)=O` (stereo not given), the inhibition was 55.7% (active).

Consider `COC(=O)C1=C(C)NC(=O)CC1c1ccccc1OC` (stereo not given), for which the inhibition was -5.13%.

For `NS(=O)(=O)c1ccc(CNC(=O)c2ccc(Cl)cc2[N+](=O)[O-])cc1`, the inhibition was 52.1% (active).

Take `Cc1cccc(N=C2NN=C(c3c[nH]c4ccccc34)CS2)c1`: the inhibition is 64.9% (active).

Consider `CCCOc1ccc(C2C(C(=O)c3ccc(C)o3)=C(O)C(=O)N2CCCn2ccnc2)cc1` (stereo not given), for which the inhibition was -8.78%.

For `Cc1cccc(C)c1NC(=O)CNC(=O)Cc1ccc(Br)cc1`, the inhibition was -3.9%.

For the compound `Cc1ccccc1-c1nnc(SCC(=O)NCc2ccc3c(c2)OCO3)n1C`, the inhibition is -5.07%.

On to `COC(=O)c1ccc(CSc2nnc(N)s2)o1`, for which the inhibition is -5.93%.

`Cc1ccc(NC(=O)CC(=O)Nc2ccc(C)cc2)cc1`: the inhibition is -5.48%.

Take `CCOc1ccc(N(CC(=O)NCCc2ccc(OC)cc2)S(C)(=O)=O)cc1`: the inhibition is -6.74%.

For `O=[N+]([O-])c1ccc(N2CCN(CC(O)COc3ccccc3)CC2)cc1` (stereo not given), the inhibition was 32.1%.

For the compound `O=C(Nc1ccc(Br)cn1)c1ccc([N+](=O)[O-])o1`, the inhibition was 100% (active).

On to `COc1cc(C=O)c(Br)cc1OCC(=O)NCc1ccccc1`, for which the inhibition was 4.2%.

As to `COc1ccccc1C(=O)CSc1cccc[n+]1[O-]`, the inhibition is -7.87%.

`Cc1ccc(SCCC(=O)NC(C(C)C)C(C)C)cc1`: the inhibition was 59.5% (active).

`CCNC(=S)NNC(=O)c1ccc2ncccc2c1`: the inhibition is -8.24%.

In the case of `CCN(CC)CCNC(=O)c1ccc(NC(=O)c2c(F)cccc2Cl)cc1`, the inhibition is 7.35%.

Consider `O=C(CN1CCCC1)N1CCN(c2ccccc2)CC1`, for which the inhibition is -4.42%.

Take `COc1ccc(CSc2nc(N3CCOCC3)c3c(c2C#N)CC(C)(C)OC3)cc1`: the inhibition was 66.8% (active).

Take `CC1Cc2ccccc2N1C(=O)CSc1nnc(-c2ccc(S(=O)(=O)N3CCCC3)cc2)n1C` (stereo not given): the inhibition is 97.9% (active).

As for `Cc1cc(C)cc(OCC(=O)Nc2nc3ccc([N+](=O)[O-])cc3s2)c1`, the inhibition is -2.84%.

One may read the inhibition as the relative decrease from the control value, in per cent.
